Measured values taken from PubChem BioAssay AID489025 (Southern Research Specialized Biocontainment Screening …, 2010).
The campaign covered roughly 2,300 compounds. About 790 (34%) were called active. No rule for the calls is given here. The list shows a part of the results. Results with a measured potency or affinity are listed apart.

Assay: THP-1 cell cytotoxicity, dose response, cytotoxicity control for non-replicating M. tuberculosis project (AID 489025)
Conditions: THP-1 cell viability; series mostly up to 40 µM

Row | SMILES | outcome
1 | Cc1cccc(C2=N/C(=C\c3cccnc3)C(=O)O2)c1 | inactive
2 | O=C(CCSc1nnc(-c2ccccc2)o1)N1CCOCC1 | inactive
3 | Cc1cc(C)cc(OC(=O)c2cccnc2)c1 | inactive
4 | O=C(OCn1nnc2ccccc2c1=O)c1ccc(N2CCOCC2)c([N+](=O)[O-])c1 | inactive
5 | Cc1[nH]n(-c2ccccc2)c(=O)c1C=Nc1cnc2ccccc2c1 | inactive
6 | Cc1cc(CN(C)C)c(O)c(C2(C)CCCCC2)c1 | inactive
7 | Cc1cccc(NC(=O)COC(=O)c2cc3ccccc3oc2=O)c1 | inactive
8 | O=C1NC(=O)C(=Cc2ccc(-c3ccc(Cl)cc3)o2)C(=O)N1 | inactive
9 | O=C(Oc1c(-c2ccco2)oc2ccccc2c1=O)c1cccnc1 | inactive
10 | O=C(CCSc1ccccc1)N1CCCC1 | inactive
11 | CCOc1ccc(OC(=O)c2ccc3c(=O)n4c(nc3c2)CCC4)cc1 | inactive
12 | CCOc1ccc(-c2nc3ccccc3c(=O)o2)cc1 | inactive
13 | CC(C)COc1ccc(C(=O)CCN2CCCCC2)cc1 | inactive
14 | CC(C)Oc1ccc(C(=O)CCN2CCCCC2)cc1 | inactive
15 | COc1ccc(C(=O)CCN2CCCCCC2)cc1 | inactive
16 | O=C(CCN1CCCCCC1)c1ccccc1 | inactive
17 | COc1ccc2cc(C(=O)C3CCCN(Cc4ccccn4)C3)ccc2c1 (configuration not stated) | inactive
18 | COc1ccc(NCC(=O)N2CCCC2)cc1Cl | inactive
19 | CC1C/C(=N/NC(=O)c2cccc(F)c2)c2ccc(O)cc2C1 (configuration not stated) | inactive
20 | CN1CCN(Cc2cc(C(C)(C)C)c(O)c(C(C)(C)C)c2)CC1 | inactive
21 | COc1cc(/C=C2\C(=O)N(c3ccc(S(N)(=O)=O)cc3)N=C2C)ccc1OC(=O)c1ccco1 | inactive
22 | CCC(C)n1nnc2c(=O)oc3ccccc3c21 (configuration not stated) | inactive
23 | COc1ccc(OCC(=O)N/N=C2\CCc3ccccc32)cc1 | inactive
24 | CC(NC(=O)OCc1ccccc1)c1ccccc1 (configuration not stated) | inactive
25 | Cc1ccc(NC(CC(=O)c2ccccc2)C(=O)O)cc1Cl (configuration not stated) | inactive
26 | O=C(c1cccc2cccc(O)c12)N1CCCCC1 | inactive

Row | SMILES | outcome
27 | CCc1ccc(C(=O)NC2CCCCC2)s1 | inactive
28 | CC(C)(NO)/C(=N\O)c1ccccc1 | inactive
29 | Cc1c(Cl)cccc1NC(=O)C1COc2ccccc2O1 (configuration not stated) | inactive
30 | O=S(=O)(CCN1CCN(c2ccccn2)CC1)c1ccc(Cl)cc1Cl | inactive
31 | COc1ccc(OC)c(N2C(=O)NC(=O)/C(=C/c3ccc([N+](=O)[O-])s3)C2=O)c1 | inactive
32 | O=C1NC(=O)N(Cc2ccc(F)cc2)C(=O)/C1=C\c1ccc([N+](=O)[O-])s1 | inactive
33 | O=C1NC(=O)C(=Cc2ccc(Oc3ccc([N+](=O)[O-])cc3)cc2)C(=O)N1 | inactive
34 | NNC(=O)COc1cccc(Oc2ccccc2)c1 | inactive
35 | CC(C(=O)OCC(=O)c1ccccc1)N1C(=O)C2C3CCC(C3)C2C1=O (configuration not stated) | inactive
36 | CC1=NN(C(=O)c2csc(C)c2)C(O)(C(F)(F)F)C1 (configuration not stated) | inactive
37 | CC1=NN(C(=O)c2ccoc2C)C(O)(C(F)(F)F)C1 (configuration not stated) | inactive
38 | CCC(=O)c1ccc(OCC(=O)OCC(=O)c2cc(C)n(C3CC3)c2C)cc1 | inactive
39 | Cc1ccsc1C(=O)OCC(=O)NCCC1=CCCCC1 | inactive
40 | NCCCN1CCOCC1 | inactive
41 | O=C1CC(N2CCC(C(=O)N3CCCCC3)CC2)C(=O)N1 (configuration not stated) | inactive
42 | COC(=O)c1cc(/C=C/c2ccccc2)on1 | inactive
43 | COc1ccc(C(=O)CC(=O)C(=O)NCCc2cccc(C)c2)cc1 | inactive
44 | O=C1NC(=O)N(Cc2ccco2)C(=O)/C1=C\c1cccn1CCOc1ccc(Cl)cc1 | inactive
45 | CC(=O)c1c(O)cc(=O)n(-c2ccccc2)c1-c1ccc(C)cc1 | inactive
46 | O=C(N/N=C/c1ccc(O)cc1)c1cccc(C(F)(F)F)c1 | inactive
47 | O=C(Nc1nnc(C2=COCCO2)o1)c1cccc(C(F)(F)F)c1 | inactive
48 | Cc1cc(NC(=O)COC(=O)COc2ccc(C(=O)c3ccccc3)cc2)no1 | inactive
49 | CC1=NN(C(=O)c2ccc(C)o2)C(O)(c2ccccc2)C1 (configuration not stated) | inactive
50 | CC1=NN(C(=O)c2ccccc2Cl)C(O)(c2ccccc2)C1 (configuration not stated) | inactive
51 | CC1=NN(C(=O)COc2ccccc2)C(O)(c2ccccc2)C1 (configuration not stated) | inactive
52 | CC1=NN(C(=O)c2ccccc2F)C(O)(c2ccc(Cl)cc2)C1 (configuration not stated) | inactive

Row | SMILES | outcome
53 | CSc1ccc(COC(=O)CCS(=O)(=O)c2ccc(C)cc2)cc1 | inactive
54 | CCc1nnc(NC(=O)CN2CCN(c3ccccc3F)CC2)s1 | inactive
55 | CCOC(=O)COc1c(-c2ccc(OC)cc2)oc2ccccc2c1=O | inactive
56 | O=C(OCc1nnc(-c2ccccc2)o1)c1cc([N+](=O)[O-])ccc1Cl | inactive
57 | CCCOc1ccc(N2CC(C(=O)Nc3ccccc3F)CC2=O)cc1 (configuration not stated) | inactive
58 | O=C(NC(=S)N1CCN(Cc2ccc3c(c2)OCO3)CC1)c1ccc(Cl)cc1 | inactive
59 | Nc1ccc(Nc2ccccc2)cc1 | inactive
60 | CC(C)=CCN1CCN(CCC2=C(C)CCCC2(C)C)CC1CCO (configuration not stated) | inactive
61 | CC(C)c1ccc(OCC(=O)NC2=NCCS2)cc1 | inactive
62 | O=C(/C=C/Nc1ccccc1O)c1ccco1 | inactive
63 | O=C(Oc1ccccc1)c1ccc(NC(=O)c2ccco2)cc1 | inactive
64 | CC1=NN(C(=O)COc2ccccc2C)C(O)(c2ccc(Cl)cc2)C1 (configuration not stated) | inactive
65 | CC(C)(C)OC(=O)N/N=C\c1ccc(OC(=O)c2ccco2)cc1 | inactive
66 | O=C(CNC(=O)c1ccc(Br)cc1)c1ccc(Br)cc1 | inactive
67 | O=C(Nc1nccs1)c1ccc(Br)cc1 | inactive
68 | O=C(CNC(=O)c1ccccc1)OC1CCCCC1 | inactive
69 | O=[N+]([O-])c1ncccc1Oc1nc(-c2cccnc2)nc2ccccc12 | inactive
70 | CCOc1ccc(N2CC(=O)Nc3ccccc3NCC2=O)cc1 | inactive
71 | COC(=O)c1ccc(COC(=O)c2ccccn2)cc1 | inactive
72 | CCOc1cc(/C=N/NC(=O)c2ccccn2)ccc1OC(=O)c1cccs1 | inactive
73 | CCOc1ccc(OCc2ccc(C(=O)OCc3ccccn3)o2)cc1 | inactive
74 | O=C(N[C@@H]1C[C@H]2CC[C@@H]1C2)c1ccco1 | inactive
75 | Clc1ccc(SCCOCCN2CCc3ccccc3C2)cc1 | inactive
76 | O=C(OCn1nnc2ccccc2c1=O)c1cccs1 | inactive
77 | COc1ccccc1C1=NOC(COC(=O)c2ccc([N+](=O)[O-])cc2)C1 (configuration not stated) | inactive
